Source: ChEMBL document CHEMBL4513143, “CO-ADD screening of University of Natural Resources and Life (Austria) compounds”
Measured potencies and affinities stand elsewhere.

Assays:
[1] = tested on: Staphylococcus aureus; settings: Concentration 32 ug.mL-1; ASSAY_TEST Inhibition of Bacterial Growth; detection method Absorption (OD600); MEDIA CAMHB; plate type 384well; NBS; CORNING #3640; time 18 hr
[2] = tested on: Escherichia coli; settings: Concentration 32 ug.mL-1; ASSAY_TEST Inhibition of Bacterial Growth; detection method Absorption (OD600); MEDIA CAMHB; plate type 384well; NBS; CORNING #3640; time 18 hr

CCN(CC)CC.C[C@@H](CC1O[C@H]([C@H](O)CO)[C@@H](O)[C@H](O)[C@@H]1O)OP(=O)(O)OC[C@H]1O[C@@H](n2cnc3c(N)ncnc32)[C@H](O)[C@@H]1O (stereo not given in full)
Inhibition [1]: 27.38%
Inhibition [2]: 10.57%

OC[C@@H](O)[C@H]1OC(O)C[C@@H](O)[C@@H]1O (stereo not given in full)
Inhibition [1]: 21.66%
Inhibition [2]: 15.99%

CCN(CC)CC.C[C@H](CC1O[C@H]([C@H](O)CO)[C@@H](O)[C@H](O)[C@@H]1O)OP(=O)(O)OC[C@H]1O[C@@H](n2cnc3c(N)ncnc32)[C@H](O)[C@@H]1O (stereo not given in full)
Inhibition [1]: 30.75%
Inhibition [2]: 16.06%

CCN(CC)CC.C[C@H](CC1O[C@H]([C@@H](O)CO)[C@@H](O)[C@H](O)[C@@H]1O)OP(=O)(O)OC[C@H]1O[C@@H](n2cnc3c(N)ncnc32)[C@H](O)[C@@H]1O (stereo not given in full)
Inhibition [1]: 25.31%
Inhibition [2]: 11.12%

CCN(CC)CC.C[C@@H](CC1O[C@H]([C@@H](O)CO)[C@@H](O)[C@H](O)[C@@H]1O)OP(=O)(O)O (stereo not given in full)
Inhibition [1]: 24.59%
Inhibition [2]: 26.95%

N.O=C(O)C1(O)C[C@@H](O)[C@H](O)[C@@H]([C@@H](O)CO)O1 (stereo not given in full)
Inhibition [1]: 25.6%
Inhibition [2]: 22.94%

CCN(CC)CC.C[C@H](CC1O[C@H]([C@@H](O)CO)[C@@H](O)[C@H](O)[C@@H]1O)OP(=O)(O)O (stereo not given in full)
Inhibition [1]: 23.43%
Inhibition [2]: 26.24%

CCN(CC)CC.C[C@@H](CC1O[C@H]([C@@H](O)CO)[C@@H](O)[C@H](O)[C@@H]1O)OP(=O)(O)OC[C@H]1O[C@@H](n2cnc3c(N)ncnc32)[C@H](O)[C@@H]1O (stereo not given in full)
Inhibition [1]: 27.76%
Inhibition [2]: 16.43%

CC(=O)CC1O[C@H]([C@@H](O)CO)[C@@H](O)[C@H](O)[C@@H]1O (stereo not given in full)
Inhibition [1]: 21.72%
Inhibition [2]: 24.3%

CCN(CC)CC.O=P(O)(O)OC1C[C@@H](O)[C@H](O)[C@@H]([C@H](O)CO)O1 (stereo not given in full)
Inhibition [1]: 23.92%
Inhibition [2]: 21.41%
